Our source for the z-score values is PubChem BioAssay.

Molecules are shown by their SMILES. Activity calls are given as the source filed them.

The nature of one test: changes in parasitized red cell lysis, either direction – P. falciparum Indochina, OD700, 3 h, PSAC antagonist project, primary screen (AID 1156). The settings on record: P. falciparum-infected erythrocytes, osmotic lysis, higher = more signal, called active from +8 up or from −8 down.
In the case of `CN(C)C(=O)[C@]1(CCC(=O)OC(C)(C)C)N=C(c2ccc(OCCCO)cc2)O[C@@H]1c1ccccc1`, the z-score is -0.0962 (inactive). Still for that read-out and setting: then `COCCOC(=O)N1C(=O)[C@@]2(c3cc(C#CC4(O)CCCCCC4)ccc31)[C@H](C(N)=O)[C@H]1C(=O)O[C@H](c3ccccc3)[C@H](c3ccccc3)N1[C@@H]2c1ccccc1OCCO`, with 3.54 (inactive).

In the case of `CC(CO)N1C(=O)[C@@H]2C3C(=O)OCCC/C=C\[C@H]3OC23C=CCN(Cn2nnc4ccccc42)C(=O)[C@@H]13` (stereo not given in full), the z-score is 2.14 (inactive). Still for that read-out and setting: in the case of `COC(=O)[C@@]1(Cc2ccc(OC)cc2)[C@H]2c3cc(C(=O)N(C)C)n(CCc4c[nH]c5ccc(O)cc45)c3C[C@H]2CN1C(=O)c1ccccc1` it was 0.396 (inactive). The same measure, in the same setting: then `O=c1cccc(-c2cccc(Cl)c2)o1`, with -0.51 (inactive). On the same count and under the same terms, then `O=C1O[C@H](c2ccccc2)[C@H](c2ccccc2)N2[C@H]1[C@@H](C(=O)O)[C@]1(C(=O)Nc3ccccc31)[C@H]2c1ccc(O)cc1`, with -0.236 (inactive); and `COCCOC(=O)N1C(=O)[C@@]2(c3ccccc31)[C@H](C(=O)N1CCN(c3ncccn3)CC1)[C@H]1C(=O)O[C@H](c3ccccc3)[C@H](c3ccccc3)N1[C@@H]2c1ccc(OCCO)cc1`, with 0.779 (inactive). For the compound `CCOC(=O)C1=C[C@@H](c2ccccc2)N(S(=O)(=O)c2ccc(C)cc2)[C@H]1c1cccc(Cl)c1`, the z-score is -0.276 (inactive). Turning to `O=C1c2ccccc2[C@](Cc2ccccc2I)(C(=O)NCCN2CCOCC2)[C@H](c2ccc(CO)cc2)N1Cc1ccccc1`, the z-score was -0.188 (inactive). Still for that read-out and setting: in the case of `O=C(O)[C@H]1C[C@H]2C(=O)N3CCC[C@H]3C(=O)N2[C@H]1c1cccc(OCCO)c1` it was -1.69 (inactive).

The nature of a further test: plasmodial surface anion channel blockers, osmotic lysis – cell-based, P. falciparum Indochina, OD700, 18 h, primary screen (AID 1157). The settings on record: P. falciparum Indochina infected erythrocytes, osmotic lysis OD700, 18 h; higher = more signal, called active from +8 up or from −8 down.
As to `O=C1C[C@]2(c3ccc([N+](=O)[O-])cc3)C(=O)N(Cc3ccccc3)c3cc(CO)ccc3[C@H]2N1CC12CC3CC(CC(C3)C1)C2`, the z-score was 0.23 (inactive). On to `Cc1c(NC(=O)/C(C#N)=C/C=C/c2ccc(N(C)C)cc2)c(=O)n(-c2ccccc2)n1C`, for which the z-score is 0.89 (inactive). `COCCOC(=O)N1C(=O)[C@@]2(c3ccccc31)[C@H](c1ccc(OCCO)cc1)N1[C@H](c3ccccc3)[C@H](c3ccccc3)OC(=O)[C@H]1[C@@H]2C(=O)Nc1nc2ccccc2s1`: the z-score is 1.74 (inactive). As for `COCCCNC(=O)[C@@]1(Sc2ccc(C)cc2)CC(=O)N(Cc2cc(C(F)(F)F)cc(C(F)(F)F)c2)[C@@H]1c1ccc(CO)cc1`, the z-score was 0.302 (inactive). On the same count and under the same terms, then `CCCC[C@@H]1C[C@H]1[C@@H](NC(=O)c1ccccc1)c1ccc(Cl)cc1`, with 0.839 (inactive); and `CC(C)C(CO)N1C(=O)[C@]2(C)C3C(=O)OCCC/C=C\[C@H]3OC23C=CCN(c2ccc(Cl)cc2)C(=O)[C@@H]13` (stereo not given in full), with 0.673 (inactive). In the case of `COC(=O)[C@@]1(Cc2ccc(OC)cc2)[C@H]2c3cc(C(=O)N4CCCC4)n(CCc4cc5ccccc5[nH]4)c3C[C@H]2CN1C(=O)c1ccccc1`, the z-score was 1.11 (inactive). Take `CCCC[C@@H]1C[C@H]1[C@@H](NC(=O)c1cccnc1)c1ccc(-c2ccccc2)cc1`: the z-score is 0.445 (inactive). Turning to `[N-]=[N+]=Nc1ccccc1[C@@H]1OC(c2ccc(OCCCO)cc2)=N[C@]1(CCS(=O)(=O)c1ccccc1)C(=O)NCCN1CCOCC1`, the z-score is 0.667 (inactive). Still for that read-out and setting: in the case of `C[C@@H](OCc1ccccc1)C1NC(=O)[C@@]23C(=O)N[C@@H](Cc4ccccc4)C2[C@H](C)[C@@]2(C)O[C@H]2C3/C=C/C/C=C\CNC(=O)CNC1=O` (stereo not given in full) it was -0.0634 (inactive); in that of `C=C(CCCC)/C(=C/C[C@@H](OC(=O)c1ccncc1)c1cccc(OCCO)c1)c1cnc2ccccc2c1`, 1.12 (inactive). As to `CC(=O)n1cc(C(O)C2C=CC3C(=O)N(c4ccccc4)C(=O)C3N2Nc2ccccc2)c2ccccc21` (stereo not given), the z-score was -0.568 (inactive). On to `C=CCN1C(=O)[C@]2(CC=C)N=C(c3ccc(OCCCO)cc3)O[C@@H]2c2ccccc21`, for which the z-score is 10.6 (active). The same measure, in the same setting: in the case of `CCOC(=O)C[C@H]1[C@H](OC(=O)Cc2ccc3c(c2)OCO3)[C@@H](NC(=O)C2CCCCC2)c2cc(OCCCO)ccc2N1C(=O)c1ccc2ccccc2n1` it was -2.2 (inactive); in that of `O=C1O[C@@H](c2ccccc2)[C@@H](c2ccccc2)N2[C@@H](c3ccccc3OCCO)[C@]3(C(=O)Nc4ccc(C#CC5=CCCCC5)cc43)[C@@H](C(=O)NC[C@H](O)c3ccccc3)[C@H]12`, 0.0195 (inactive); in that of `O=C1OCC=C[C@H]2OC34C=CCN(Cn5nnc6ccccc65)C(=O)[C@H]3N(CCCCCCO)C(=O)[C@@H]4[C@@H]12` (stereo not given in full), 0.648 (inactive).

Regarding `COCCCNC(=O)[C@]1(Cc2ccccc2N=[N+]=[N-])N=C(c2ccc(OCCCO)cc2)O[C@@H]1c1ccccc1N=[N+]=[N-]`, the z-score was 7.56 (inactive). The same measure, in the same setting: in the case of `CC(C)c1ccc(NN2C(C(O)c3ccco3)C=CC3C(=O)N(c4ccccc4)C(=O)C32)cc1` (stereo not given) it was 1.29 (inactive); in that of `Cc1ccc(S[C@]2(C(=O)NCC(C)C)CC(=O)N(Cc3ccccc3Cl)[C@@H]2c2ccc(CO)cc2I)cc1`, 0.254 (inactive); in that of `C=CCC(OC(C)=O)[C@@H]1[C@@H](N(Cc2ccc(-c3ccccc3)cc2)C(=O)c2cccc3ccccc23)c2cc(OCCCO)ccc2N1C(=O)Cc1ccc2ccccc2c1` (stereo not given in full), 0.283 (inactive).

`CC=CC(O)C1C=CC2C(=O)N(C)C(=O)C2N1Nc1ccc([N+](=O)[O-])cc1[N+](=O)[O-]` (stereo not given): the z-score is 1.1 (inactive). For the compound `CC(C)(C)OC(=O)CC[C@]1(C(=O)NCCN2CCOCC2)N=C(c2ccc(OCCCO)cc2)O[C@H]1c1ccccc1`, the z-score was 0.47 (inactive). On the same count and under the same terms, in the case of `CCCCC(=C=CC[C@@H](O)c1ccc(OCCO)cc1)C[C@@H](O)COCc1ccccc1` it was -0.237 (inactive); in that of `COC(=O)[C@H](Cc1ccccc1)N1CC(/C=C/C2CC2)=C[C@@H]1[C@@H](O)Cc1ccccc1`, 0.401 (inactive). For the compound `COCCOC(=O)N1C(=O)[C@@]2(c3cc(C#CCC(C(=O)OC)C(=O)OC)ccc31)[C@H](c1ccc(OCCO)cc1)N1[C@H](c3ccccc3)[C@H](c3ccccc3)OC(=O)[C@H]1[C@@H]2C(=O)N1CCN(c2ncccn2)CC1`, the z-score was -0.0311 (inactive). As to `CN(C)C(=O)[C@]1(CCC(=O)OC(C)(C)C)N=C(c2ccc(OCCCO)cc2)O[C@@H]1c1ccccc1`, the z-score is 0.84 (inactive). As for `COCCOC(=O)N1C(=O)[C@@]2(c3cc(C#CC4(O)CCCCCC4)ccc31)[C@H](C(N)=O)[C@H]1C(=O)O[C@H](c3ccccc3)[C@H](c3ccccc3)N1[C@@H]2c1ccccc1OCCO`, the z-score is 1.62 (inactive). Same read-out and setting: in the case of `CC(CO)N1C(=O)[C@@H]2C3C(=O)OCCC/C=C\[C@H]3OC23C=CCN(Cn2nnc4ccccc42)C(=O)[C@@H]13` (stereo not given in full) it was 0.502 (inactive); in that of `COC(=O)[C@@]1(Cc2ccc(OC)cc2)[C@H]2c3cc(C(=O)N(C)C)n(CCc4c[nH]c5ccc(O)cc45)c3C[C@H]2CN1C(=O)c1ccccc1`, 1.23 (inactive); in that of `O=c1cccc(-c2cccc(Cl)c2)o1`, 1.27 (inactive).

Regarding `O=C1O[C@H](c2ccccc2)[C@H](c2ccccc2)N2[C@H]1[C@@H](C(=O)O)[C@]1(C(=O)Nc3ccccc31)[C@H]2c1ccc(O)cc1`, the z-score is 0.678 (inactive). On to `COCCOC(=O)N1C(=O)[C@@]2(c3ccccc31)[C@H](C(=O)N1CCN(c3ncccn3)CC1)[C@H]1C(=O)O[C@H](c3ccccc3)[C@H](c3ccccc3)N1[C@@H]2c1ccc(OCCO)cc1`, for which the z-score was 1.24 (inactive). The same measure, in the same setting: in the case of `CCOC(=O)C1=C[C@@H](c2ccccc2)N(S(=O)(=O)c2ccc(C)cc2)[C@H]1c1cccc(Cl)c1` it was 0.805 (inactive); in that of `O=C1c2ccccc2[C@](Cc2ccccc2I)(C(=O)NCCN2CCOCC2)[C@H](c2ccc(CO)cc2)N1Cc1ccccc1`, 0.352 (inactive); in that of `O=C(O)[C@H]1C[C@H]2C(=O)N3CCC[C@H]3C(=O)N2[C@H]1c1cccc(OCCO)c1`, 0.619 (inactive).
